Experimental data published in PubChem BioAssay (EPA / NIEHS).
Inconclusive results are not listed. The source made the active and inactive calls. How the source made its calls: active means hit-call score of the fitted dose curve at least 0.9, where 1 is the maximum; inconclusive means response in the unintended direction; inactive means score below 0.9.

Target: Peroxisome proliferator-activated receptor gamma (Homo sapiens) (UniProt P37231)
Test: OT_PPARg_PPARgSRC1_0480: Odyssey Thera (OT) 8-hour Protein-Complementation Assay for Peroxisome Proliferator-activated Receptor Gamma / SRC-1 Co-activator (AID 2283387);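 further: nuclear to cytoplasmic split Venus YFP fluorescence ratio reporting PPARg SRC-1 interaction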
Method: OT_PPARg_PPARgSRC1_0480 is a cell-based assay that uses HEK293T, a human kidney cell line, with measurements taken at 8 hours after chemical dosing in a 384-well plate.OT_PPARg_PPARgSRC1_0480 is one of one assay component(s) measured or calculated from the OT_PPARg_PPARgSRC1_0480 assay. It is designed to make measurements of protein fragment complementation, a form of binding reporter, as detected with fluorescence intensity signals by Protein-fragment Complementation technology.Data from the assay component OT_PPARg_PPARgSRC1_0480 was analyzed into 1 assay endpoint. This assay endpoint, OT_PPARg_PPARgSRC1_0480, was analyzed in the positive analysis fitting direction relative to DMSO as the negative control and baseline of activity. Using a type of binding reporter, measures of receptor for gain-of-signal activity can be used to understand the binding at the pathway-level as they relate to the gene PPARG. Furthermore, this assay endpoint can be referred to as a primary readout, because the performed assay has only produced 1 assay endpoint. To generalize the intended target to other relatable targets, this assay endpoint is annotated to the nuclear receptor intended target family, where the subfamily is non-steroidal.
The OT PPARg/SRC-1 assay assessed receptor-chemical interactions using a rapidly maturing, intensely fluorescent mutant of YFP known as Venus, rationally dissected into two separate fragments. The fragments were obtained as follows: first, fragments coding for YFP1 and YFP2 (corresponding to amino acid residues 1-158 and 159-239 of the full length YFP, respectively) were generated by oligonucleotide synthesis (Blue Heron Biotechnology), and then PCR mutagenesis was used to generate the mutant fragments IFP1 and IFP2. Fusion constructs were transfected into HEK293T cells with a (Gly4Ser)2 linker between the PPARg/SRC-1 and YFP fragment genes to facilitate complementation when interacting proteins bring fragments into close proximity. The construct is transiently transfected in HEK293T cells 48 hours prior to treatment with test compounds. Cells are seeded into optical quality 384-well poly-D-lysine coated plates in MEM alpha medium (Invitrogen) supplemented with 10 percent FBS (Gemini Bio-Products) 1 percent penicillin and 1 percent streptomycin, and grown in 37C incubator equilibrated to 5 percent CO2. Cells are allowed to adhere for 24 hours prior to treatment with compounds of interest or controls for 8 hours. Cells are fixed in 4 percent formaldehyde and stained with Draq5 (BioStatus) to identify cells and subcellular compartment boundaries prior to signal detection. 8 Images per well were acquired on an Evotec Opera at 2 wavelengths (488 and 635nm), and the ratio of fluorescence in the nucleus relative to fluorescence in the cytoplasm (N/C Ratio) in the 488nm channel was calculated for a minimum of 350 cells per image.

Chain of Peroxisome proliferator-activated receptor gamma (Homo sapiens) (P37231 whole entry, looked up): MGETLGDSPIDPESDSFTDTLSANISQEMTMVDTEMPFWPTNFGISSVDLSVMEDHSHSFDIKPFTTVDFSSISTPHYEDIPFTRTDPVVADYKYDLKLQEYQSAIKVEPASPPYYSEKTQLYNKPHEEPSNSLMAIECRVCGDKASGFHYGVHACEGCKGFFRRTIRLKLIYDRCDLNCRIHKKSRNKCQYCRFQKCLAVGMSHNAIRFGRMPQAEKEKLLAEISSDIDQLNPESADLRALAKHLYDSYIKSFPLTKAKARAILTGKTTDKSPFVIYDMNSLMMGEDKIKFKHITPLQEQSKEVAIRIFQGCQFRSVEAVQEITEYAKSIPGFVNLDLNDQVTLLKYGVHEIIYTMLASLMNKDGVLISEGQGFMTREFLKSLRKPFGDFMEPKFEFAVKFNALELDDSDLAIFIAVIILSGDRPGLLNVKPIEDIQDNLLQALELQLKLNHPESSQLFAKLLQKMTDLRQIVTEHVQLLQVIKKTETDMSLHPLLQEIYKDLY

outcome, inactive:
O=C(O)c1cccc(Oc2ccccc2)c1, C1N2CN3CN1CN(C2)C3, CC1=CC(=O)CC(C)(C)C1, Cn1cnc([N+](=O)[O-])c1Sc1ncnc2nc[nH]c12, Cn1c(=O)cc(Oc2ccc(F)cc2F)c2cnc(NCC(C)(C)O)nc21, CC(C)=CCC/C(C)=C\CO, Cc1ccc(C)c(O)c1, CCOc1cccc(-n2cc(C(=O)N3CCN(c4cc(C(=O)O)c5ccccc5c4)CC3)nc2-c2ccc(C)cc2)c1, O=C(OC[C@H]1O[C@@H](OC(=O)c2cc(O)c(O)c(OC(=O)c3cc(O)c(O)c(O)c3)c2)[C@H](OC(=O)c2cc(O)c(O)c(OC(=O)c3cc(O)c(O)c(O)c3)c2)[C@@H](OC(=O)c2cc(O)c(O)c(OC(=O)c3cc(O)c(O)c(O)c3)c2)[C@@H]1OC(=O)c1cc(O)c(O)c(OC(=O)c2cc(O)c(O)c(O)c2)c1)c1cc(O)c(O)c(OC(=O)c2cc(O)c(O)c(O)c2)c1, Oc1ccc2c(c1)-c1ccccc1C2, CCNc1ccccc1, CCCCCCCCO, CNS(=O)(=O)c1cc(C(=O)N2CCC(CCN3C4CCC3CC(n3c(C)nc5ccccc53)C4)(c3cccc(F)c3)CC2)c(Cl)cc1F (stereo not given), CCCN(C1CCN(C(=O)C2CCNCC2)CC1)[C@@H]1CCc2ccc(OC)cc2C1, CCN(C(=O)c1cc(C)cc(OC[C@H](C)Nc2ccncc2)c1)C(C)C, O=C1OC(=O)C2C3C=CC(C3)C12 (stereo not given), COc1cccc(-c2ccc(/C=C\CN3CCCCCC3)cc2Cl)c1, COc1ccc(/C=C/S(=O)(=O)NC(=O)c2ccc(C)cc2Cl)cc1, CC(O)CN(CCN(CC(C)O)CC(C)O)CC(C)O (stereo not given), CCn1nc(Cc2ccccc2)cc1C1CCN(C[C@H]2C[C@H](N(C)[C@@H](C(=O)O)C(C)C)C[C@@H]2c2cccc(F)c2)CC1, C1=CCCC=CCCC=CCC1, CCCCC(CC)COC(=O)c1ccc(C(=O)OCC(CC)CCCC)cc1 (stereo not given), O=C1CCCCCN1, COCCOCCOCCOC, COc1ccc(-n2nc(C(F)F)cc2-c2ccc(S(C)=O)cc2)cc1 (stereo not given), O=C(O)CC(O)C(=O)O (stereo not given), Cc1c(-c2cccnc2)c2ccccc2n1CCCCC(=O)O, O=C(CCCCCCCCc1cccnc1)N1CCC(C=C(c2ccccc2)c2ccccc2)CC1, Cc1ccc(S(=O)(=O)O)cc1C, CCCCCCCCCCCCc1ccccc1, CC/C(=C\C(=N/O)C(N)=O)C(C)[N+](=O)[O-] (stereo not given), CCCCCCCCCCCCCCCO, CC(C)(O)c1coc(S(=O)(=O)NC(=O)Nc2c3c(cc4c2CCC4)CCC3)c1, CCOC(=O)COc1ccc2c(c1)CC(NCC(O)c1cccc(Cl)c1)CC2 (stereo not given), CC[C@H](C)C(=O)O[C@H]1C[C@@H](C)C=C2C=C[C@H](C)[C@H](CC[C@@H]3C[C@@H](O)CC(=O)O3)[C@H]21, Nc1nc2ncc(CNc3ccc(C(=O)N[C@@H](CCC(=O)O)C(=O)O)cc3)nc2c(=O)[nH]1, C=CCCCCCCCCC(=O)O, CCCC(=O)OCC, Fc1ccccc1[C@@H](F)COC1CCC(Nc2ncnc3[nH]ncc23)CC1 (stereo not given in full), Cn1c(=O)c2c(ncn2C)n(C)c1=O
